Among the test systems are HCT-15 colon; HT29 colon; SNB-75 CNS; SNB-19 CNS; U251 CNS; PC-3 prostate; SK-MEL-5 melanoma; UACC-62 melanoma; LOX IMVI melanoma; SK-MEL-28 melanoma; SK-MEL-2 melanoma; EKVX NSCLC; SN12C renal; TK-10 renal; ACHN renal; A498 renal; CCRF-CEM leukemia; MOLT-4 leukemia; CAKI-1 renal; UO-31 renal.
Holding throughout (assay): NCI-60 one-dose screen, 48 h (100 = growth as untreated, 0 = no growth, -100 = all killed)
What all share (settings): 10 µM unless noted

About 83,000 compounds went through this panel and 20% of them were active in at least one assay; those are over-represented in the sample as a whole.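 Cells were grown in 96-well plates and exposed to the test compound at a single concentration for 48 hours; results are reported as percent growth, with values below 10 considered active.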 Unmarked numbers belong to inactive results. Active and inactive are the calls of the source.

Take `N#Cc1ccc(NC(=O)c2sc3nc4c(cc3c2N)C(=O)CCC4)cc1`: the growth with HCT-15 colon was 101%; in the experiment on HT29 colon it was 84.9%; in the experiment on SNB-75 CNS it was 113%; in the experiment with SNB-19 CNS, 102%; with U251 CNS it was 106%; in the experiment with PC-3 prostate it was 107%. Further, the growth in the experiment with SK-MEL-5 melanoma was 92.6%; in the experiment on UACC-62 melanoma, 99.3%; with LOX IMVI melanoma, 112%; in the experiment on SK-MEL-28 melanoma, 106%; in the experiment with SK-MEL-2 melanoma it was 83%; in the experiment on EKVX NSCLC, 93.6%. Also, the growth in the experiment on SN12C renal was 98.3%; in the experiment on TK-10 renal, 65.9%; in the experiment on ACHN renal, 108%; with A498 renal it was 79.6%; with CCRF-CEM leukemia it was 99.8%; in the experiment on MOLT-4 leukemia it was 115%.

In the case of `Cc1c(C(=O)NCCCc2ccccc2)sc2ncc(-c3ccc(Br)cc3)n12`, the growth in the experiment on HCT-15 colon is 104%; with HT29 colon, 120%; in the experiment on SNB-75 CNS it was 98.4%; in the experiment with SNB-19 CNS it was 101%; with U251 CNS, 100%; with PC-3 prostate it was 102%. For the same molecule, the growth in the experiment with SK-MEL-5 melanoma was 101%; in the experiment with UACC-62 melanoma, 95.7%; with LOX IMVI melanoma, 99.1%; in the experiment with SK-MEL-28 melanoma it was 104%; in the experiment on SK-MEL-2 melanoma it was 115%; in the experiment with EKVX NSCLC it was 106%. In addition, the growth in the experiment on SN12C renal is 98.7%; in the experiment on TK-10 renal it was 135%; with ACHN renal it was 103%; with CAKI-1 renal, 101%; in the experiment on CCRF-CEM leukemia, 96.8%; in the experiment with MOLT-4 leukemia it was 99.8%.

As for `CC1Cc2ccccc2N1NC(=O)c1ccc(Cl)c(S(N)(=O)=O)c1` (stereo not drawn), the growth was 106% in the experiment with HCT-15 colon; 99.9% in the experiment on HT29 colon; 90.4% in the experiment with SNB-75 CNS; 102% in the experiment on SNB-19 CNS; 100% in the experiment on U251 CNS; 88% with PC-3 prostate. The growth was 101% in the experiment with SK-MEL-5 melanoma; 99.4% with UACC-62 melanoma; 96.2% with LOX IMVI melanoma; 104% in the experiment with SK-MEL-28 melanoma; 108% in the experiment on EKVX NSCLC; 96.3% in the experiment with SN12C renal. Besides, the growth in the experiment on UO-31 renal is 83.6%; in the experiment with TK-10 renal, 101%; in the experiment with ACHN renal, 98%; in the experiment on CAKI-1 renal, 94.5%; with A498 renal, 114%; in the experiment with CCRF-CEM leukemia, 95.9%. Besides, in the experiment on MOLT-4 leukemia, the growth was 86.5%.

In the case of `CN1CCN(c2ccc(-c3cnc4c(-c5csc6ccccc56)cnn4c3)cc2)CC1`, the growth with HCT-15 colon is -4.7% (active); in the experiment with HT29 colon, -40.4% (active); in the experiment with SNB-75 CNS, -54.4% (active); in the experiment on SNB-19 CNS it was 13.3%; with U251 CNS it was -87.3% (active); in the experiment on PC-3 prostate, -12.4% (active). The growth in the experiment with SK-MEL-5 melanoma was -100% (active); in the experiment on UACC-62 melanoma, -2.26% (active); in the experiment on LOX IMVI melanoma, -91.2% (active); in the experiment with SK-MEL-2 melanoma it was -32.8% (active); with EKVX NSCLC, 22%; in the experiment on SN12C renal, 0.637% (active). In addition, the growth with UO-31 renal is -89.4% (active); with TK-10 renal it was -18.7% (active); with ACHN renal, -82.4% (active); in the experiment with CAKI-1 renal it was -13.9% (active); with A498 renal, -55.5% (active); in the experiment with CCRF-CEM leukemia, 16.8%. Moreover, the growth in the experiment with MOLT-4 leukemia is 16.2%.

As to `COc1cccc(-c2nc(-c3ccc(NC(=O)OC(C)C)cc3)[nH]c2-c2ccnc(Br)c2)c1`, the growth in the experiment on HCT-15 colon was 4.09% (active); with HT29 colon, 18.3%; in the experiment on SNB-75 CNS it was 23.6%; in the experiment on SNB-19 CNS, 40.3%; with U251 CNS it was 32.7%; in the experiment on PC-3 prostate, 17.5%. The growth with SK-MEL-5 melanoma is 21.9%; with UACC-62 melanoma it was 9.86% (active); in the experiment with LOX IMVI melanoma it was 2.73% (active); in the experiment on SK-MEL-28 melanoma, 37.7%; in the experiment on EKVX NSCLC, 27.6%; in the experiment with SN12C renal it was 30.8%. The growth in the experiment with UO-31 renal is 9.01% (active); in the experiment on TK-10 renal it was 48.6%; in the experiment on ACHN renal it was 14.5%; in the experiment on CAKI-1 renal, 28%; with A498 renal it was -4.13% (active); in the experiment on CCRF-CEM leukemia, 18.3%. The growth in the experiment with MOLT-4 leukemia was 10.3%.

As to `COc1ccc2c(c1)C(C)Cc1c(ncnc1-n1c(C)nc3ccccc31)N2C` (stereo not drawn), the growth is 22.8% in the experiment with HCT-15 colon; 7.08% (active) in the experiment on HT29 colon; -4.89% (active) in the experiment with SNB-75 CNS; 32.3% in the experiment on SNB-19 CNS; 25.6% in the experiment on U251 CNS; 16.2% with PC-3 prostate. In addition, the growth is 20% in the experiment on SK-MEL-5 melanoma; 23.3% in the experiment with UACC-62 melanoma; 25.7% with LOX IMVI melanoma; 66.4% in the experiment with SK-MEL-28 melanoma; 43.4% in the experiment on EKVX NSCLC; 35.8% with SN12C renal. The growth in the experiment with UO-31 renal was 37.3%; in the experiment on TK-10 renal it was 57%; in the experiment with ACHN renal, 51.4%; with CAKI-1 renal, 25.2%; with A498 renal it was -9.67% (active); in the experiment with CCRF-CEM leukemia it was 18.3%. Further, the growth in the experiment on MOLT-4 leukemia was 20.6%.

For `Cc1nn(-c2ccccc2)c(-n2ccnc2)c1/C=N/Nc1nc(-c2ccc(F)cc2)cs1`, the growth in the experiment with HCT-15 colon was 76.8%; with HT29 colon, 81.2%; in the experiment with SNB-75 CNS, 73.7%; with SNB-19 CNS, 87.1%; in the experiment on U251 CNS, 74.4%; in the experiment on PC-3 prostate, 65.5%. The growth is 31.4% in the experiment with SK-MEL-5 melanoma; 74.9% with UACC-62 melanoma; 83.7% in the experiment with LOX IMVI melanoma; 98.1% with SK-MEL-2 melanoma; 49.5% in the experiment with EKVX NSCLC; 80.3% with SN12C renal. In addition, the growth in the experiment with UO-31 renal was 51.2%; with TK-10 renal it was 98.3%; in the experiment on ACHN renal, 78.9%; with CAKI-1 renal, 80%; with A498 renal it was 71.8%; in the experiment on CCRF-CEM leukemia, 70.1%.

With `COc1ccc(-c2nc(NN)c3c(C)nn(-c4ccc(F)cc4)c3n2)cc1`, the growth in the experiment with HCT-15 colon is 31.2%; in the experiment on HT29 colon, 7.11% (active); with SNB-75 CNS it was 23.3%; with SNB-19 CNS it was 35.1%; in the experiment with U251 CNS, 27.1%; in the experiment with PC-3 prostate, 42.3%. For the same molecule, the growth was 40.7% with SK-MEL-5 melanoma; 36.2% in the experiment on UACC-62 melanoma; 41.9% in the experiment on LOX IMVI melanoma; 61.4% with SK-MEL-28 melanoma; 24.1% in the experiment on SK-MEL-2 melanoma; 59.4% in the experiment with EKVX NSCLC. Moreover, the growth is 44.5% in the experiment with SN12C renal; 77.3% with TK-10 renal; 40.2% in the experiment with ACHN renal; 20.8% in the experiment with A498 renal; 23.4% with CCRF-CEM leukemia; 37.5% in the experiment on MOLT-4 leukemia.

These data come from PubChem BioAssay (NCI).
